Screening results as filed in PubChem.
Hits are enriched below; roughly 7.2% of the tested compounds scored in any of these assays.
FLuc inh: Photinus pyralis luciferase inhibition | P08659 | purified P. pyralis luciferase, luminescence, biochemical | Potency, µM (top dose mostly 115 µM), hits mostly inhibitors | 76,000 compounds, 2.5% hits | AID 1347043; also: nearly all actives have a fitted effect of over 65% in size
Target sequence (P08659 whole entry, looked up): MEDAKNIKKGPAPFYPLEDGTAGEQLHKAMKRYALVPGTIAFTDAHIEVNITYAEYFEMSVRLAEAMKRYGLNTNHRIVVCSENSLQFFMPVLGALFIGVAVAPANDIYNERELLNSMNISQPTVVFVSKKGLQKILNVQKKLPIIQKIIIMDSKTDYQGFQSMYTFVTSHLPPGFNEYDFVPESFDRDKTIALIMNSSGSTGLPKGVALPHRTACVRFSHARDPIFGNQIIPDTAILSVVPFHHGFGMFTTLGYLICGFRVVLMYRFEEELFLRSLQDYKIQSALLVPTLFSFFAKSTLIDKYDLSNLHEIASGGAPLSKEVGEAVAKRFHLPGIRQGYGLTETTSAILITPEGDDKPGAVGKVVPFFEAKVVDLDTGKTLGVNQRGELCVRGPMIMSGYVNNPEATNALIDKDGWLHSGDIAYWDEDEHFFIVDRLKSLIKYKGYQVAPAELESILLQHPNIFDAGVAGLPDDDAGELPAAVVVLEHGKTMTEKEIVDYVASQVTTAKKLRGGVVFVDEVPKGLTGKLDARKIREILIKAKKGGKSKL
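FLuc 10nM, D-luciferin 10uM, ATP 10uM, Mg acetate 10mM, Tris acetate pH 7.5, Tween/BSA; cpd qHTS; enzyme added last; CCD luminescence.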
NPR1 antag: blocks ANP-stimulated signaling of human Npr1 receptor; 76,000 compounds, 1.6% hits; P16066; Potency, µM (top dose mostly 46.3 µM), usual class: inhibitors; AID 1347048; HEK293 hNpr1 GloSensor cGMP, ANP-stimulated luminescence; calls by dose curve; also: nearly all actives have a fitted effect of over 60% in size
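HEK293 cells stably expressing human Npr1 and cGMP GloSensor pGS-40F, loaded 2 h with 2% GloSensor reagent, given compound 30 min at room temperature. Luminescence read before and 20 min after 0.1 nM hNppA.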
HEK293 tox: kills HEK 293 cells; HEK 293 viability, ATP luminescence (CellTiter-Glo), 48-72 h; 94,000 compounds, 6.6% hits; Potency, µM (top dose mostly 115 µM), usual class: inhibitors; also: nearly all actives have a fitted effect of over 60% in size
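Luminescence from cellular ATP, measured with CellTiter-Glo, indicates HEK 293 viability. Cells plated at 250 cells/well are treated with compound for 48 or 72 hr at 37 degree Celsius before reagent addition.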
NIH3T3 tox: NIH 3T3 cell cytotoxicity. Potency, µM (series often up to 96.7 µM), usual class: inhibitors. NIH 3T3 viability, CellTiter-Glo ATP luminescence, 48-72 h. 94,000 compounds, 4.3% hits; also: nearly all actives have a fitted effect of over 55% in size
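Cells were seeded at 400 per well, treated with pin-transferred compound, and kept 48 or 72 hr at 37 °C before CellTiter-Glo addition and luminescence imaging of cellular ATP.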
SNCA expr inhib: SNCA gene expression inhibition; HEK-293 SNCA-luciferase knock-in, luminescence, 24 h; Potency, µM (series often up to 57.2 µM), most hits filed as inhibitors; 140,000 compounds, 0.17% hits; AID 1671194; also: nearly all actives have a fitted effect of over 45% in size
SNCA viab count: reduces viability of HEK-293 SNCA reporter cells. HEK-293-SNCA-luc viability, GF-AFC fluorescence, 24 h. Potency, µM (highest dose often 57.1 µM), most hits filed as cytotoxic. 150,000 compounds, 0.12% hits; also: nearly all actives have a fitted effect of over 30% in size
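Cytotoxicity counterscreen: after 24 h compound treatment of genome-edited SNCA-luciferase HEK-293 cells, live-cell protease substrate GF-AFC read by fluorescence after 30 min; activity scaled between DMSO (0%) and medium-only (-100%), curves Hill-fitted.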
A number is an active result; n = inactive; u = inconclusive; x = not tested or not shown; [ ] = remark or other dose. Unless noted, calls follow the shape of the dose curve; as a rule, active = well fitted curve in the direction sought with a large enough effect; inconclusive = small, poorly fitted or top-dose-only effect, or another doubt; inactive = no such curve, though single readings can be large; an effect the other way counts as inactive or inconclusive.

SMILES | FLuc inh | NPR1 antag | HEK293 tox | NIH3T3 tox | SNCA expr inhib | SNCA viab count
Cc1cccc2c1nc1n2[C@@H](CNS(=O)(=O)c2ccc(F)cc2)COC1 | n | u | u | u | n | n
COc1cccc(C(=O)N2CCC3(CC2)CC(N(C)Cc2ccccc2)CCO3)c1 (stereo unspecified) | n | n | n | n | n | n
COc1ccccc1-c1ccc2ncc(Nc3cccc(N[S+](C)(=O)[O-])c3)n2n1 | n | n | 63.1µM | u | n | n
Cc1nc(C)c(C(=O)N2CCC[C@H](n3c(=O)n(Cc4ccccc4)c4cccnc43)C2)s1 | n | n | 39.8µM | n | n | n
O=C(NCCn1ccn2nc(-c3ccc(F)cc3)cc2c1=O)c1ccc2[nH]ccc2c1 | 11µM | n | n | n | n | n
COc1ccc(C(=O)N(CC2CC2)CC2CN(C(=O)Nc3ccccc3)CCO2)cc1OC (stereo unspecified) | n | n | 28.2µM | u | n | n
Cc1cccc(C(=O)N2CCCC(c3nc(C4CCOCC4)no3)C2)c1 (stereo unspecified) | n | n | n | n | n | n
Nc1ncccc1CN1CC(COc2ccccc2)C2(C1)CN(c1ccccc1)C2 (stereo unspecified) | n | n | 35µM | 40µM | u | n
COc1ncccc1-c1cnc2n[nH]c(-c3ccccc3)c2n1 | n | n | 71µM | 50µM | n | n
COc1ccc(F)cc1-c1ncc2c(n1)OCCN(c1cccc(C(F)(F)F)c1)C2=O | n | n | u | 35µM | u | n
O=C(c1ccncc1)N1CCC[C@@]2(CCN(Cc3ccncc3)C2)C1 | x | x | x | x | n | n
CN(Cc1cccnc1)c1nc2c(c(=O)[nH]1)CCN(Cc1ccccc1)CC2 | n | n | n | n | n | n
Cc1cc(C)n(CCC(=O)N2CC(Oc3cccc(-c4nc(-c5ccccc5)no4)c3)C2)n1 | 28µM | u | u | 40µM | n | n
Cn1ncc2c(C(=O)NCc3ccc(Cl)cc3)cc(-c3cccnc3)nc21 | x | x | u | u | n | n
Cc1ccc(C(=O)N2CCCC(n3cc(-c4nc(-c5ccccc5)no4)nn3)C2)s1 (stereo unspecified) | u | 10µM | u | u | n | u
O=C(NCc1ccc(F)cc1)c1c(-c2ccccc2)cc(=O)n2c1CCCC2 | x | x | n | u | n | n
C[S+](=O)([O-])c1ccc(-c2ncc3c(n2)OCCN(c2ccccc2)C3=O)cc1 | u | n | u | u | n | n
COCCN1C[C@H]2COc3ccccc3[C@H]2N(C(=O)COC)CCC1=O | x | x | n | u | x | x
C=CCC1(C(=O)O)CCCN(C(=O)c2cn(CCN)nn2)C1 (stereo unspecified) | n | n | n | n | n | n
Cc1ccccc1NC(=O)Cn1c(=O)n(-c2ccccc2)c(=O)c2c1cc(C)n2C | n | n | n | n | u | n
O=C(c1ccc(Cl)cc1)N(CC1CCOC1)C1CC1 (stereo unspecified) | n | n | n | n | n | n
COc1ccc(C(=O)N2CCOCC3(CN(Cc4ccccc4)C3)C2)cc1 | n | n | 10µM | u | u | n
CN1CCC(NC(=O)c2cccc3c2CCN3C(=O)C2CC2)CC1 | n | n | n | n | u | n
O=C(Nc1ccccc1)N1CCC(C(=O)N2CCCC2c2nc3ccncc3[nH]2)CC1 (stereo unspecified) | x | x | n | n | n | n
CC1CCc2nn3ccn(CC(=O)Nc4ccccc4)c(=O)c3c2C1 (stereo unspecified) | n | n | n | n | n | n
SMILES | FLuc inh | NPR1 antag | HEK293 tox | NIH3T3 tox | SNCA expr inhib | SNCA viab count
O=c1n(-c2ccc(Cl)cc2)nc2n1CCN(Cc1ccc(C(F)(F)F)cc1)C2 | x | x | u | u | n | n
CCc1cccc2c(C(CC(=O)NCc3ccco3)c3cccc([N+](=O)[O-])c3)c[nH]c12 (stereo unspecified) | n | n | 44.7µM | 31.6µM | n | n
COC(=O)c1ccc2nc(C[C@@H]3C[C@@H](C(C)C)[C@H](CN(C)C)C=C3C)[nH]c2c1 | n | n | u | 70.8µM | n | n
COc1ccc(N2CC(C(=O)NCCc3ccc(Cl)cc3)NC2=O)cc1 (stereo unspecified) | n | n | n | n | n | n
Cc1nc2c(C)cccc2cc1C(=O)N1CCC2(CCNCC2)CC1 | n | n | n | n | n | u
O=C(c1ccc2c(c1)OCO2)N1CCN(c2cc(-c3ccc(F)cc3)[nH]n2)CC1 | n | u | u | 14µM | u | n
COc1ccccc1-c1cccc(CN2CCC(N[S+](=O)([O-])c3ccccc3)CC2)c1 | x | x | 39.8µM | 31.6µM | n | n
CNC(C)c1ccc(Oc2ccccc2)cc1 (stereo unspecified) | x | x | 100µM | 79µM | n | n
CNC(=O)C(C)(C)N1CCC[C@H]1C(=O)NCCc1ccccc1 | n | n | n | n | n | n
CCN1c2cc(C(=O)Nc3ccc(C)cc3)ccc2C(=O)N2CCCCC21 (stereo unspecified) | n | u | 40µM | 35µM | n | n[12.5 µM]
CN(C)C(=O)c1ccc(OC2CCN(C(=O)c3ccc(Cl)cc3)CC2)nc1 | n | n | u | 40µM | n | n
O=C(c1cc(-c2ccc(F)cc2)nc2ccccc12)N1CCCC(c2nc(C3CCOCC3)no2)C1 (stereo unspecified) | u | n | u | u | n | n
Cc1nn(-c2ccccc2)c2c1C(C)N(CC1CN(C(=O)c3ccc(Cl)cc3)C1)C2=O (stereo unspecified) | x | x | u | 35.5µM | x | x
Cc1ccc(C(=O)N2CCC(n3cc(-c4nc(-c5ccccc5)no4)nn3)CC2)s1 | n | u | 45µM | u | n | n
Cc1ccccc1S(=O)(=O)N1CCC(CCC(=O)O)CC1 | n | n | n | n | n | n
Cc1ccc(-c2cccc(CN3CCCC(NC(=O)C4CC4)C3)c2)cc1Cl (stereo unspecified) | x | x | 35µM | u | n | n
Cc1cccc(-c2nc3ccc(C(=O)NCCc4ccccc4)cc3o2)n1 | x | x | 100µM | u | n | n
CN(C(=O)c1ccc(F)cc1)C1CCCc2ccccc21 (stereo unspecified) | u | n | 100µM | u | n | n
Cc1ccc(-c2cc3c(=O)n(CCNC(=O)c4ccc(F)cc4)ccn3n2)c(C)c1 | u | u | u | n | n | n
CCNC(=O)N1CC[C@@H](CC(=O)O)[C@@H](CC2=NCCc3ccc(C)cc32)C1 | n | n | n | n | n | n
Cc1ccc2nc(C3CCN(CC(C)C)CC3)[nH]c(=O)c2c1 | n | u | n | n | n | n
CCC(C)CC(=O)OC1C(=O)C(CO)=CC(O)C1C(C)C (stereo unspecified) | x | x | x | x | x | 19µM
O=C(NC1CCCN(c2cc(-c3ccc(F)cc3)[nH]n2)C1)c1ccc2cc[nH]c2c1 (stereo unspecified) | 28µM | n | 35µM | 35µM | n | n
